Reference: the supplement of paper PMC10849652
Targets with a hit are over-represented here; the source holds about 7,900 in all. About 0.6% of all pairs of compound and target were hits. A number with no mark means an inactive call.

Each target was assayed with Cn1cc(-c2ccc3c(c2)CCN3C(=O)Cc2cccc(C(F)(F)F)c2)c2c(N)ncnc21 (assay: log2 fold change, soluble protein after heating vs DMSO (PISA); higher = thermal stabilisation; K562 cells, 10 uM, 30 min; active = over 0.2 and 3.5 SD of the protein, either way, in both replicates (recomputed)).
Procedure, shortened: (§1)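 Values are thermal stability changes relative to control samples and are taken from duplicates. They are stated as log2 fold changes. Before quantification by TMTpro 16plex LC-MS/MS with equalised channel sums, K562 cells at 2×10^6 cells/mL were treated with 10 μM compound for 30 min, heated in aliquots for 3 min across 48°C-58°C, pooled, extracted in PBS with 0.5% NP-40 at 4°C, and centrifuged at 21,000xg for 90 min to give the soluble supernatant.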

Sequence of UniProt P00367 (P00367 whole entry, looked up): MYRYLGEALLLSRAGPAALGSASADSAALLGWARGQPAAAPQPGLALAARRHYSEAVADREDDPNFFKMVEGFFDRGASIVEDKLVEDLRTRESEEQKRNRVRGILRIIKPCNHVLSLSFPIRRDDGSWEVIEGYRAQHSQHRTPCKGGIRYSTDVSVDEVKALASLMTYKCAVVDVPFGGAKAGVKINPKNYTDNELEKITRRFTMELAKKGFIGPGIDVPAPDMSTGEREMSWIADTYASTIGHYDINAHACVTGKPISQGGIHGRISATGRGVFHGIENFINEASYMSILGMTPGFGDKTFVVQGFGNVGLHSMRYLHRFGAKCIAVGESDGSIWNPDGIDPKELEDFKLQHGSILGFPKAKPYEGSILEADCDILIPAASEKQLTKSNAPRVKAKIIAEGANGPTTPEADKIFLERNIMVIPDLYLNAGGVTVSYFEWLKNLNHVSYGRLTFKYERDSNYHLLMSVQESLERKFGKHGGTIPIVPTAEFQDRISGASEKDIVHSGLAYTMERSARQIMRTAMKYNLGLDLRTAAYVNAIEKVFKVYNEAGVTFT
Sequence of UniProt P31943 (P31943 whole entry, looked up): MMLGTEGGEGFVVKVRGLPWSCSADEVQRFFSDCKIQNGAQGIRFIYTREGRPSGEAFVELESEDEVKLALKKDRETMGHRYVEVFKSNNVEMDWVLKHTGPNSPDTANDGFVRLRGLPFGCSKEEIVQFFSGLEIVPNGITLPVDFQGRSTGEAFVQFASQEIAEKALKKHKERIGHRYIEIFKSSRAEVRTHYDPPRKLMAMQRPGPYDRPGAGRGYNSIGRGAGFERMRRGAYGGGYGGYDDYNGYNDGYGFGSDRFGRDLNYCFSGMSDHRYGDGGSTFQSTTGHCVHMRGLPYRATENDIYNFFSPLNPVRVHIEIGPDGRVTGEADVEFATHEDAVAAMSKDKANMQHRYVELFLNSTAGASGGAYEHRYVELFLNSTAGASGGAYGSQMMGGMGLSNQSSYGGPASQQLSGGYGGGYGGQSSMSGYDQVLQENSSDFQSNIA
Sequence of UniProt Q8TEQ6 (Q8TEQ6 whole entry, looked up): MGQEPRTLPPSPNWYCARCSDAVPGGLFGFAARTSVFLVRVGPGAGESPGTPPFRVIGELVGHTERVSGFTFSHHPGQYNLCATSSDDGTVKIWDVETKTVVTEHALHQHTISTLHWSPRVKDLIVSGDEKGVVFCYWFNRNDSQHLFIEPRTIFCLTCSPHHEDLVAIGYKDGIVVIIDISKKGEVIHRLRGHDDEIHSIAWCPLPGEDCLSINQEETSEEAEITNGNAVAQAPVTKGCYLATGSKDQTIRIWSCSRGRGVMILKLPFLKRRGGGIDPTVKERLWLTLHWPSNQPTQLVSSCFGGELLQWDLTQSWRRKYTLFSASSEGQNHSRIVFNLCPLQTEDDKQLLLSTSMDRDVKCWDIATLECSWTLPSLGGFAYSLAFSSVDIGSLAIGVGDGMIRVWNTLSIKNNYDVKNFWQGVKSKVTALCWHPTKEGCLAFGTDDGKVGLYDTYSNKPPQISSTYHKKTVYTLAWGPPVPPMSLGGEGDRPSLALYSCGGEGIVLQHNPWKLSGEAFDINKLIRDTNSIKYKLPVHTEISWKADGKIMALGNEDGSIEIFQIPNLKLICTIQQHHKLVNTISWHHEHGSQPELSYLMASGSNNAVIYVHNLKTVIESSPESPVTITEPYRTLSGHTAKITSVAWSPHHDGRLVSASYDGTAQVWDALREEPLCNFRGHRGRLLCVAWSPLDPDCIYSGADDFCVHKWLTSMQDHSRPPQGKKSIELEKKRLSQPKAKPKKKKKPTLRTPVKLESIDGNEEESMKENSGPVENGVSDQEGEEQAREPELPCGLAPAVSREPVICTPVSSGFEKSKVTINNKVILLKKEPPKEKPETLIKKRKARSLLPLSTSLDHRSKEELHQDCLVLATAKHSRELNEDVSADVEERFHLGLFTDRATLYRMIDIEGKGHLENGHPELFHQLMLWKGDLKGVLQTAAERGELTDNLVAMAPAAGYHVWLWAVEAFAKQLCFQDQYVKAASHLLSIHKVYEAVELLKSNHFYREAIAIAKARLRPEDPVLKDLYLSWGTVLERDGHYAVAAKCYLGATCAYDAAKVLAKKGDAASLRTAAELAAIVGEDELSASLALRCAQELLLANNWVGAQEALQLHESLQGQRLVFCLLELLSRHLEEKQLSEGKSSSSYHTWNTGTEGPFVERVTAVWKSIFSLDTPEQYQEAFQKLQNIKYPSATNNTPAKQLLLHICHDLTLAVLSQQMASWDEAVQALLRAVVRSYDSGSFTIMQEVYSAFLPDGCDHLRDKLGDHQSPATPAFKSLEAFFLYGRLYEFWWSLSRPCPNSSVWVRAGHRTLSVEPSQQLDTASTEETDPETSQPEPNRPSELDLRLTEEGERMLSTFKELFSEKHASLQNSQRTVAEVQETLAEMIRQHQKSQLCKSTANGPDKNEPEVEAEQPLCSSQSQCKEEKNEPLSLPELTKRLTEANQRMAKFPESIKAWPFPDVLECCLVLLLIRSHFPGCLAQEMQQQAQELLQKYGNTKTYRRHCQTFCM
Sequence of UniProt Q9P2D3 (Q9P2D3 whole entry, looked up): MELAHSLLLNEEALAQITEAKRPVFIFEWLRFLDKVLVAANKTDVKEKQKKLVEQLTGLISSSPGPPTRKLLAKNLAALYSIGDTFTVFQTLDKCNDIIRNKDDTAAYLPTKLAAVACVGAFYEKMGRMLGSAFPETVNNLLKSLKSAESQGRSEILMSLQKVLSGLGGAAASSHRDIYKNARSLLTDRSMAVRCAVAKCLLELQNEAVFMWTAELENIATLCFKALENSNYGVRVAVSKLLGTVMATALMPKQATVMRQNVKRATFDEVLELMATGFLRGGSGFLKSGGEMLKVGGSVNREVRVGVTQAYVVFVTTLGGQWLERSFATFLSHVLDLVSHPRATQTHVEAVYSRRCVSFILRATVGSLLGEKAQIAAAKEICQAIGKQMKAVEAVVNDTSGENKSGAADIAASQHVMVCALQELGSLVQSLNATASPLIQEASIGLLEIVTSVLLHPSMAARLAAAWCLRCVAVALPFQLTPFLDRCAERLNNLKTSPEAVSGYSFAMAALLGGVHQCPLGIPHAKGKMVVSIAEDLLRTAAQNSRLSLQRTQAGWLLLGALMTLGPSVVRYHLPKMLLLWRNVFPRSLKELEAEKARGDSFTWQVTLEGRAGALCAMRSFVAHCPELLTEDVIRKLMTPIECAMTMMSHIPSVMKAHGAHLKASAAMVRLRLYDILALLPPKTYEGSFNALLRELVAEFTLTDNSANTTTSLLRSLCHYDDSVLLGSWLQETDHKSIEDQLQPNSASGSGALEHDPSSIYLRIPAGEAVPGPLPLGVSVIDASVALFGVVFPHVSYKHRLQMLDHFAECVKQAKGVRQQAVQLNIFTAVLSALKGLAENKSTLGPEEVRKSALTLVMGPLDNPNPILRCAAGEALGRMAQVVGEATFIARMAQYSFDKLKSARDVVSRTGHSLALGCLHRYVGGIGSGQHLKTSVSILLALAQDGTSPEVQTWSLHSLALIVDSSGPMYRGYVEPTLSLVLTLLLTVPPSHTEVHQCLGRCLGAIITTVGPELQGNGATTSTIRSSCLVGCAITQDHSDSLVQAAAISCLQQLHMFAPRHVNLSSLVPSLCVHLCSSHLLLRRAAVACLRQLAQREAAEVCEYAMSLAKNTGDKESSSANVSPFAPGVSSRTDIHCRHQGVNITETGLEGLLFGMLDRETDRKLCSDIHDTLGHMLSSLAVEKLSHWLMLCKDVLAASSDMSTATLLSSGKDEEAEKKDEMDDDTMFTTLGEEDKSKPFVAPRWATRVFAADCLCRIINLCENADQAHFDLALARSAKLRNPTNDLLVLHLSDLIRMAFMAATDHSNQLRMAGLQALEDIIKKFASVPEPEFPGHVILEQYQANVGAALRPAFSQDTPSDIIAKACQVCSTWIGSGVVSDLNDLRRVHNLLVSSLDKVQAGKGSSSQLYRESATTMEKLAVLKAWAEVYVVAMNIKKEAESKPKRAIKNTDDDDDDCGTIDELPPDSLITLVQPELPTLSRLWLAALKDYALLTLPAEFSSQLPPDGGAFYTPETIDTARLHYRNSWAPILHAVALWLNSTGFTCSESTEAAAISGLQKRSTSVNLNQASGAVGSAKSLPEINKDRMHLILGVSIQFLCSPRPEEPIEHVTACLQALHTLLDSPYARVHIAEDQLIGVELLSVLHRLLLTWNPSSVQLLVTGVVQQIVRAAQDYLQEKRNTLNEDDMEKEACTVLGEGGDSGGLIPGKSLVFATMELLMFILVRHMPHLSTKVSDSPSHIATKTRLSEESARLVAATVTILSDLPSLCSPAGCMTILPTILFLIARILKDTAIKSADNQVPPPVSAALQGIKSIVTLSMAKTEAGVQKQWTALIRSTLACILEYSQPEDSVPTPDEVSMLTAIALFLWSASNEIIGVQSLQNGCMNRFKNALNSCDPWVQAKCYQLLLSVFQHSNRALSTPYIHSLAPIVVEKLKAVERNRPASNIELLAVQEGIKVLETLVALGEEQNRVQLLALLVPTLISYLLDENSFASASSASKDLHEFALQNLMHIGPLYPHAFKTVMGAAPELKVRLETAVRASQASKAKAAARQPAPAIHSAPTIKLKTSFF
Sequence of UniProt Q12894 (Q12894 whole entry, looked up): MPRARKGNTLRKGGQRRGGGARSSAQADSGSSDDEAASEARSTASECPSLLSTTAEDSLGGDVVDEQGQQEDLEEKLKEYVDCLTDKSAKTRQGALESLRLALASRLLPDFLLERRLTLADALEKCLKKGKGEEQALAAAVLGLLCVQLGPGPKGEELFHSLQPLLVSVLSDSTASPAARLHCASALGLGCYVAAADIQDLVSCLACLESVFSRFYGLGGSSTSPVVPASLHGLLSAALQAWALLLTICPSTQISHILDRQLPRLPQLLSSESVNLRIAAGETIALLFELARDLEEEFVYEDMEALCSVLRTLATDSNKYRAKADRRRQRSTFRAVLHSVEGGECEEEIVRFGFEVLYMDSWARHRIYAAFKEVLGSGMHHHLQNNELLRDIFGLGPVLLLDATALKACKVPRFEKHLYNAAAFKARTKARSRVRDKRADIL

| Target | log2 fold change |
| --- | --- |
| FDPS (UniProt P14324) | 0.209 |
| GLUD1 (UniProt P00367) | 0.173 |
| GLRX3 (UniProt O76003) | -0.015 |
| GTF3A (UniProt Q92664) | 0.023 |
| GLS (UniProt O94925) | -0.081 |
| GUSB (UniProt P08236) | -0.059 |
| FERMT3 (UniProt Q86UX7) | 0.029 |
| GSK3A (UniProt P49840) | -0.004 |
| HLTF (UniProt Q14527) | -0.035 |
| HTATIP2 isoform 3 (UniProt Q9BUP3) | 0.031 |
| HMGN1 (UniProt P05114) | -0.022 |
| GTPBP6 (UniProt O43824) | 0.057 |
| HEATR5B (UniProt Q9P2D3) | -0.029 |
| FUCA2 (UniProt Q9BTY2) | 0.012 |
| GALNT4 (UniProt Q8N4A0) | 0.079 |
| HAT1 (UniProt O14929) | 0.024 |
| GHDC (UniProt Q8N2G8) | 0.045 |
| IFNGR1 (UniProt P15260) | 0.123 |

| Target | log2 fold change |
| --- | --- |
| HDAC2 (UniProt Q92769) | -0.01 |
| GALNT11 (UniProt Q8NCW6) | 0.069 |
| HNRNPH1 (UniProt P31943) | 0.022 |
| GOLPH3 (UniProt Q9H4A6) | 0.02 |
| HMG20A (UniProt Q9NP66) | -0.05 |
| FBXO9 (UniProt Q9UK97) | -0.236 |
| GLUD2 (UniProt P49448) | 0.265 (active) |
| GTF3C5 isoform 3 (UniProt Q9Y5Q8) | 0.027 |
| GSTO1 (UniProt P78417) | 0.019 |
| HECTD1 (UniProt Q9ULT8) | -0.058 |
| FRA10AC1 isoform 3 (UniProt Q70Z53) | -0.076 |
| HBQ1 (UniProt P09105) | 0.12 |
| GEMIN5 (UniProt Q8TEQ6) | 0.006 |
| IFRD2 isoform 2 (UniProt Q12894) | 0.07 |
| HIC2 (UniProt Q96JB3) | -0.124 |
| GGT7 (UniProt Q9UJ14) | 0.063 |
| FUT8 (UniProt Q9BYC5) | -0.276 |

Each target was assayed with Cn1cc(-c2ccc3nnc(C(F)(F)c4ccc5ncccc5c4)n3n2)cn1 in the same assay as above.
Procedure, shortened: as §1

| Target | log2 fold change |
| --- | --- |
| FDPS (UniProt P14324) | 0.441 |
| GLUD1 (UniProt P00367) | 0.04 |
| GLRX3 (UniProt O76003) | -0.014 |
| GLS (UniProt O94925) | 0.003 |
| GUSB (UniProt P08236) | -0.007 |
| FERMT3 (UniProt Q86UX7) | -0.019 |
| GSK3A (UniProt P49840) | 0.011 |
| HLTF (UniProt Q14527) | -0.01 |
| HTATIP2 isoform 3 (UniProt Q9BUP3) | 0.067 |
| HMGN1 (UniProt P05114) | -0.048 |
| GTPBP6 (UniProt O43824) | 0.042 |
| HEATR5B (UniProt Q9P2D3) | -0.012 |
| FUCA2 (UniProt Q9BTY2) | -0.019 |
| GALNT4 (UniProt Q8N4A0) | -0.005 |
| HAT1 (UniProt O14929) | 0.006 |
| GHDC (UniProt Q8N2G8) | 0.012 |
| IFNGR1 (UniProt P15260) | -0.123 |

| Target | log2 fold change |
| --- | --- |
| HDAC2 (UniProt Q92769) | -0.001 |
| GALNT11 (UniProt Q8NCW6) | -0.031 |
| HNRNPH1 (UniProt P31943) | 0.055 |
| GOLPH3 (UniProt Q9H4A6) | -0.013 |
| HMG20A (UniProt Q9NP66) | -0.224 |
| FBXO9 (UniProt Q9UK97) | -0.093 |
| GLUD2 (UniProt P49448) | -0.028 |
| GTF3C5 isoform 3 (UniProt Q9Y5Q8) | -0.063 |
| GSTO1 (UniProt P78417) | -0.004 |
| HECTD1 (UniProt Q9ULT8) | -0.032 |
| HBQ1 (UniProt P09105) | 0.117 |
| GEMIN5 (UniProt Q8TEQ6) | -0.021 |
| IFRD2 isoform 2 (UniProt Q12894) | -0.176 |
| HIC2 (UniProt Q96JB3) | -0.032 |
| GGT7 (UniProt Q9UJ14) | 0.018 |
| FUT8 (UniProt Q9BYC5) | 0.022 |

What follows are targets tested with Cn1cncc1[C@@](N)(c1ccc(Cl)cc1)c1ccc2c(c1)c(-c1cccc(Cl)c1)cc(=O)n2C [tipifarnib] in the same assay as above.
Procedure, shortened: as §1

| Target | log2 fold change |
| --- | --- |
| FDPS (UniProt P14324) | -0.258 |
| GLUD1 (UniProt P00367) | 0.068 |
| GLRX3 (UniProt O76003) | -0.082 |
| GTF3A (UniProt Q92664) | -0.12 |
| GLS (UniProt O94925) | -0.071 |
| GUSB (UniProt P08236) | 0.16 |
| FERMT3 (UniProt Q86UX7) | -0.087 |
| GSK3A (UniProt P49840) | -0.033 |
| HLTF (UniProt Q14527) | 0.007 |
| HTATIP2 isoform 3 (UniProt Q9BUP3) | 0.106 |
| HMGN1 (UniProt P05114) | 0.066 |
| HEATR5B (UniProt Q9P2D3) | -0.052 |
| FUCA2 (UniProt Q9BTY2) | 0.077 |
| GALNT4 (UniProt Q8N4A0) | 0.038 |
| HAT1 (UniProt O14929) | 0.004 |
| GHDC (UniProt Q8N2G8) | 0.146 |
| IFNGR1 (UniProt P15260) | 0.119 |

| Target | log2 fold change |
| --- | --- |
| HDAC2 (UniProt Q92769) | 0.027 |
| GALNT11 (UniProt Q8NCW6) | 0.102 |
| HNRNPH1 (UniProt P31943) | -0.124 |
| GOLPH3 (UniProt Q9H4A6) | -0.028 |
| HMG20A (UniProt Q9NP66) | 0.064 |
| FBXO9 (UniProt Q9UK97) | -0.088 |
| GLUD2 (UniProt P49448) | 0.079 |
| GTF3C5 isoform 3 (UniProt Q9Y5Q8) | 0.01 |
| GSTO1 (UniProt P78417) | -0.014 |
| HECTD1 (UniProt Q9ULT8) | -0.088 |
| FRA10AC1 isoform 3 (UniProt Q70Z53) | -0.055 |
| HBQ1 (UniProt P09105) | -0.125 |
| GEMIN5 (UniProt Q8TEQ6) | -0.049 |
| IFRD2 isoform 2 (UniProt Q12894) | 0.08 |
| HIC2 (UniProt Q96JB3) | -0.051 |
| GGT7 (UniProt Q9UJ14) | 0.001 |
